Assay in all cases: DAPPL (digital affinity profiling via proximity ligation, sequencing); 10 mM Tris-HCl pH 7.5, 50 mM NaCl, 1 mM DTT, 4% glycerol, room temperature, 30 min; GST-TFs on glutathione beads, 16-mer random dsDNA library, 0.1% formaldehyde crosslink after washing; high values mean tight binding
Details in all cases: protein: recombinant; tags: N-terminal GST; dsDNA, one strand shown

Assay [1] has as its target T1, ERF (Homo sapiens, UniProt P50548 1-548).
T1 sequence: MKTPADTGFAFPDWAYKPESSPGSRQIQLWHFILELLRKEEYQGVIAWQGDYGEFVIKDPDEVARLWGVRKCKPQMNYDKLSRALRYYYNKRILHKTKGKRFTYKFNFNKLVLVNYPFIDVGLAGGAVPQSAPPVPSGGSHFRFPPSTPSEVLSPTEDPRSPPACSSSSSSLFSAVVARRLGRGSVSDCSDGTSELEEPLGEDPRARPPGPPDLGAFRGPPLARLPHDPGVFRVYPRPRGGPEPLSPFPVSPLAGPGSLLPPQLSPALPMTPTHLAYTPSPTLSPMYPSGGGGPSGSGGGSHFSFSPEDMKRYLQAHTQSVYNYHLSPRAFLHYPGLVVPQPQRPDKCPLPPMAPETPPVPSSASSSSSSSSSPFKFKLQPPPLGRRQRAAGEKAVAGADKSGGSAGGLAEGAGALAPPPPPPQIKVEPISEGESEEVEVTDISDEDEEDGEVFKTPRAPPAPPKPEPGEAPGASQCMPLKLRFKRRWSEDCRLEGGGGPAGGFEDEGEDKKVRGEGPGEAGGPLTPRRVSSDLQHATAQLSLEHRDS
In a few lines:
(§1)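 Each value of binding signal is a hexamer's read frequency for a factor divided by the same hexamer's frequency in the tag-only sample. Barcoded, bead-captured GST fusions of human transcription factors made in yeast were pooled with that sample and incubated with 200 nmole of a random double-stranded 16-mer DNA library in Tris/NaCl/DTT/glycerol buffer at room temperature for 30 min. Washing, 0.1% formaldehyde crosslinking, proximity ligation, PCR and Illumina NextSeq500 sequencing followed.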

Assay [2] has as its target T2, ETV3L (Homo sapiens, UniProt Q6ZN32 1-361).
T2 sequence: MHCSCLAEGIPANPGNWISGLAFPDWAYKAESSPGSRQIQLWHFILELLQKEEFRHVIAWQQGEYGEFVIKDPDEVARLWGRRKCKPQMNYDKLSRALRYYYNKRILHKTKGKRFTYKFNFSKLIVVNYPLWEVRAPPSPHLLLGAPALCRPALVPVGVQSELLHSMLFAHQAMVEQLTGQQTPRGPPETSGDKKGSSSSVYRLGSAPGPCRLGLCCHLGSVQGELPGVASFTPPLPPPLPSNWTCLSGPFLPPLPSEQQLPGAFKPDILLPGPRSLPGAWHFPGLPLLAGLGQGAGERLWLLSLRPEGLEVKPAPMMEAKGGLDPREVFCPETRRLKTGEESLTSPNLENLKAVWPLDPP
In a few lines:
as §1

The target of assay [3] is T3, ETS2 (Homo sapiens, UniProt P15036 1-469).
T3 sequence: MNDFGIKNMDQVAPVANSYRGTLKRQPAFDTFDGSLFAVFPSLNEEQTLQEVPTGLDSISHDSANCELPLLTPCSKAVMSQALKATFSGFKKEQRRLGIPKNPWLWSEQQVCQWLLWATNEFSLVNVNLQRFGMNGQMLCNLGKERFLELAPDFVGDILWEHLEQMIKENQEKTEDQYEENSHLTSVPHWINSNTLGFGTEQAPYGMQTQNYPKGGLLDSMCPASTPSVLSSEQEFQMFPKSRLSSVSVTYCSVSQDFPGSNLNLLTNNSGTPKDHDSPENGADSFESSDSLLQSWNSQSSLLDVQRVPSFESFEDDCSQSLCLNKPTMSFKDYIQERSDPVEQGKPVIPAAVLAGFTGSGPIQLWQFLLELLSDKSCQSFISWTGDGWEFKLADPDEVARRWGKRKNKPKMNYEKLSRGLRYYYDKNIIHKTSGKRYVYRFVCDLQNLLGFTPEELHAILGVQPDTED
Put shortly: as §1

Assay [4] has as its target T4, SPDEF (Homo sapiens, UniProt O95238 1-335).
T4 sequence: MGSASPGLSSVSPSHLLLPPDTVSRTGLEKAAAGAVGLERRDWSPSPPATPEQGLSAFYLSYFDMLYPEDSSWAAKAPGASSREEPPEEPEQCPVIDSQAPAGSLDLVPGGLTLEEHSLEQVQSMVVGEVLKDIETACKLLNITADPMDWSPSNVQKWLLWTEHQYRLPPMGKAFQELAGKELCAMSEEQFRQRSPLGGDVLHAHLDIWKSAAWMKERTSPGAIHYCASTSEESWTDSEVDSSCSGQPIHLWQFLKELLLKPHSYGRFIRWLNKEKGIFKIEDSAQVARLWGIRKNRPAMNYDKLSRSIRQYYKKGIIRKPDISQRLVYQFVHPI
In a few lines:
as §1

The target in assay [5] is T5, ETV7 (Homo sapiens, UniProt Q9Y603 1-341).
T5 sequence: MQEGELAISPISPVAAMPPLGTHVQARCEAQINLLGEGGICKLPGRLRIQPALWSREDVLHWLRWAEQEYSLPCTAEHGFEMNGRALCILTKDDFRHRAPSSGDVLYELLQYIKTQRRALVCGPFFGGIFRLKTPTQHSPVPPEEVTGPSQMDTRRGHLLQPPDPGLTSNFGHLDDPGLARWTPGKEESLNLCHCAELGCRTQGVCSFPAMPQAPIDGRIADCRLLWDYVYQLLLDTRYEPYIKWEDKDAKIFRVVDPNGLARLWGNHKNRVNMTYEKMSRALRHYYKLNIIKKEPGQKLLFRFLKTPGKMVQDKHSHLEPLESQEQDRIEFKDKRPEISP
Put shortly: as §1

Assay [6] deals with T6, ELF5 (Homo sapiens, UniProt Q9UKW6-2 1-255).
T6 sequence: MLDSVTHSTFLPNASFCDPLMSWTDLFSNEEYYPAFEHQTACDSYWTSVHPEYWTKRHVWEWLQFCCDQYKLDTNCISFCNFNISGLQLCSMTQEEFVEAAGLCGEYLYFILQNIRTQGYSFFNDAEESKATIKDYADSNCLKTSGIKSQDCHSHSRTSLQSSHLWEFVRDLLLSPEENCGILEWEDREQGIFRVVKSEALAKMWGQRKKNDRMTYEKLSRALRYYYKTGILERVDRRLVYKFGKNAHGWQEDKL
Put shortly: as §1

The target of assay [7] is T7, ETV3 (Homo sapiens, UniProt P41162-2 1-143).
T7 sequence: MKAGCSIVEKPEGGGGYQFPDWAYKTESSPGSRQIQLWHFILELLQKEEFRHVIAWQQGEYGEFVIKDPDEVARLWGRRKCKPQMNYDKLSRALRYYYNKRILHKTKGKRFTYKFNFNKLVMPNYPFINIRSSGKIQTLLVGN
In a few lines: as §1

Assay [8] deals with ETV6 (Homo sapiens, UniProt P41212 1-452). Put shortly: as §1

The source of these data is publication PMC7862700, “An all-to-all approach to the identification of sequence-specific readers for epigenetic DNA modifications on cytosine”.

Chain of ETV6 (P41212 whole entry): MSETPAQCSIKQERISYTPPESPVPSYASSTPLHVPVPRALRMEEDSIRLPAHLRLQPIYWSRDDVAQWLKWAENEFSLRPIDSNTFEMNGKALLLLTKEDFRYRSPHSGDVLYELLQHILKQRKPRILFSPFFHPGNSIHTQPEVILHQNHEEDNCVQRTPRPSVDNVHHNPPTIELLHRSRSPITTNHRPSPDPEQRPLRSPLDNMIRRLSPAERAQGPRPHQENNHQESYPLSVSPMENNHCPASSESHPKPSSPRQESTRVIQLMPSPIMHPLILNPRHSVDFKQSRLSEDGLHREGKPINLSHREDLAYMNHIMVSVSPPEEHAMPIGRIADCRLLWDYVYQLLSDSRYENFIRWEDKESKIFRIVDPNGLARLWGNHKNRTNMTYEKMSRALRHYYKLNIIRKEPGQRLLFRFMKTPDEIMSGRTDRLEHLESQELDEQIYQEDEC

In the case of ACTCTA, the binding signal is 1.56 fold enrichment (6-mer frequency, TF over GST control) in assay [1]; 1.39 fold enrichment (6-mer frequency, TF over GST control) in assay [2]; 1.39 fold enrichment (6-mer frequency, TF over GST control) in assay [3]; 1.38 fold enrichment (6-mer frequency, TF over GST control) in assay [4]; 1.34 fold enrichment (6-mer frequency, TF over GST control) in assay [5]; 1.41 fold enrichment (6-mer frequency, TF over GST control) in assay [6]. The binding signal is 1.48 fold enrichment (6-mer frequency, TF over GST control) in assay [7] and 1.33 fold enrichment (6-mer frequency, TF over GST control) in assay [8].
Take CTATTG: the binding signal in assay [1] is 1.37 fold enrichment (6-mer frequency, TF over GST control); in assay [2], 1.27 fold enrichment (6-mer frequency, TF over GST control); in assay [3] it was 1.35 fold enrichment (6-mer frequency, TF over GST control); in assay [4], 1.18 fold enrichment (6-mer frequency, TF over GST control); in assay [5], 1.25 fold enrichment (6-mer frequency, TF over GST control); in assay [6], 1.23 fold enrichment (6-mer frequency, TF over GST control). Besides, the binding signal in assay [7] was 1.42 fold enrichment (6-mer frequency, TF over GST control); in assay [8], 1.35 fold enrichment (6-mer frequency, TF over GST control).
For the sequence GGAAAC, the binding signal was 1.19 fold enrichment (6-mer frequency, TF over GST control) in assay [1]; 1.32 fold enrichment (6-mer frequency, TF over GST control) in assay [2]; 1.3 fold enrichment (6-mer frequency, TF over GST control) in assay [3]; 1.29 fold enrichment (6-mer frequency, TF over GST control) in assay [4]; 1.34 fold enrichment (6-mer frequency, TF over GST control) in assay [5]; 1.7 fold enrichment (6-mer frequency, TF over GST control) in assay [6]. Further, the binding signal was 1.42 fold enrichment (6-mer frequency, TF over GST control) in assay [7] and 1.66 fold enrichment (6-mer frequency, TF over GST control) in assay [8].
TACAGG: the binding signal in assay [1] was 1.1 fold enrichment (6-mer frequency, TF over GST control); in assay [2], 1.27 fold enrichment (6-mer frequency, TF over GST control); in assay [3], 1.08 fold enrichment (6-mer frequency, TF over GST control); in assay [4], 1.39 fold enrichment (6-mer frequency, TF over GST control); in assay [5] it was 1.12 fold enrichment (6-mer frequency, TF over GST control); in assay [6], 1.22 fold enrichment (6-mer frequency, TF over GST control). For the same sequence, the binding signal in assay [7] is 1.18 fold enrichment (6-mer frequency, TF over GST control); in assay [8], 1.19 fold enrichment (6-mer frequency, TF over GST control).
With ACCTTG, the binding signal in assay [1] is 1.31 fold enrichment (6-mer frequency, TF over GST control); in assay [2], 1.23 fold enrichment (6-mer frequency, TF over GST control); in assay [3] it was 1.27 fold enrichment (6-mer frequency, TF over GST control); in assay [4] it was 1.27 fold enrichment (6-mer frequency, TF over GST control); in assay [5] it was 1.22 fold enrichment (6-mer frequency, TF over GST control); in assay [6], 1.11 fold enrichment (6-mer frequency, TF over GST control). In addition, the binding signal in assay [7] is 1.25 fold enrichment (6-mer frequency, TF over GST control); in assay [8], 1.17 fold enrichment (6-mer frequency, TF over GST control).
Take TGACCA: the binding signal in assay [1] was 1.31 fold enrichment (6-mer frequency, TF over GST control); in assay [2], 1.32 fold enrichment (6-mer frequency, TF over GST control); in assay [3], 1.23 fold enrichment (6-mer frequency, TF over GST control); in assay [4], 1.24 fold enrichment (6-mer frequency, TF over GST control); in assay [5], 1.15 fold enrichment (6-mer frequency, TF over GST control); in assay [6], 1.16 fold enrichment (6-mer frequency, TF over GST control). The binding signal in assay [7] was 1.23 fold enrichment (6-mer frequency, TF over GST control); in assay [8] it was 1.27 fold enrichment (6-mer frequency, TF over GST control).
Take ATATTC: the binding signal in assay [1] was 1.08 fold enrichment (6-mer frequency, TF over GST control); in assay [2] it was 1.35 fold enrichment (6-mer frequency, TF over GST control); in assay [3] it was 1.2 fold enrichment (6-mer frequency, TF over GST control); in assay [4] it was 1.26 fold enrichment (6-mer frequency, TF over GST control); in assay [5] it was 1.24 fold enrichment (6-mer frequency, TF over GST control); in assay [6] it was 1.31 fold enrichment (6-mer frequency, TF over GST control). The binding signal in assay [7] is 1.19 fold enrichment (6-mer frequency, TF over GST control); in assay [8], 1.32 fold enrichment (6-mer frequency, TF over GST control).
As to CACTTG, the binding signal in assay [1] is 1.41 fold enrichment (6-mer frequency, TF over GST control); in assay [2], 1.22 fold enrichment (6-mer frequency, TF over GST control); in assay [3], 1.32 fold enrichment (6-mer frequency, TF over GST control); in assay [4], 1.35 fold enrichment (6-mer frequency, TF over GST control); in assay [5] it was 1.37 fold enrichment (6-mer frequency, TF over GST control); in assay [6], 1.33 fold enrichment (6-mer frequency, TF over GST control). The binding signal in assay [7] is 1.39 fold enrichment (6-mer frequency, TF over GST control); in assay [8] it was 1.31 fold enrichment (6-mer frequency, TF over GST control).
